Sampled rows, rich in hits. Any-hit rate of the full collection: about 2.3%.
TRPV1 ag: human TRPV1 agonism | Q8NER1 | TRPV1-expressing cells, Fluo-8 calcium influx, agonist mode | activation, % at 8.33 µM | 320,000 tested, 0.19% active; in the data active = activation above about 80%; inconclusive = between about 30% and that limit
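Fluo-8 calcium influx in TRPV1-expressing cells, kinetic read (ex 480/em 520 nm). Compound added and read 3 min for agonist activity, followed by capsaicin at EC20 final and 2 min further read for enhancement.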
TRPV1 PAM: human TRPV1 potentiation. Q8NER1. TRPV1-expressing cells, Fluo-8 calcium influx, capsaicin EC20 potentiation. potentiation, % at 8.33 µM. 320,000 tested, 0.02% active; in the data active = potentiation above about 80%; inconclusive = between about 30% and that limit
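TRPV1-expressing cells were cultured overnight at 35.5C and loaded with Fluo-8 calcium dye for 40 to 90 min at room temperature. After a 10 s baseline, compound was added and calcium influx was read kinetically for 3 min (ex 480/em 520 nm).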
Giardia kill: Giardia lamblia killing | Giardia lamblia trophozoite viability | activity change, % at 7.66 µM, hits read low | 340,000 tested, 0.15% active; in the data active = activity change below about -80%; inconclusive = between about -30% and that limit;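 note: parasites exposed to compound for two days anaerobically before the ATP read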
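Trophozoites 100 cells/well + cpd; 48 hrs, 37 deg C, anaerobic. ATPLite 1-Step added, 15-30 min RT, luminescence read (ATP-based viability).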
ELG1 repair inh: blocks ELG1-dependent DNA repair in HEK293T cells; HEK293T ELG1-luciferase reporter, luminescence, 16 h; DNA damage induced by 5-fluorouridine; Potency, µM (doses to about 46.1 µM), hits mostly inhibitors; 330,000 tested, 2.3% active; AID 504467; note: nearly all actives have a fitted effect of over 55% in size
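5-Fluorouridine DNA damage + compound/DMSO, 2,000 cells/well, 16 h, 37 °C/5% CO2. ONE-Glo, 30 min RT, luminescence. Readout = decrease in reporter signal.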
FUS yeast rescue: rescues growth of FUS-expressing yeast; S. cerevisiae FUS-expressing, growth rescue, OD600, 24 h; Potency, µM (series often up to 76.6 µM), most hits filed as activators; 390,000 tested, 0.24% active; AID 1347120; note: nearly all actives have a fitted effect of over 55% in size
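FUS-expressing yeast, raffinose-pregrown, induced in 2% galactose minimal medium at OD 0.005; compounds in a dilution series, 24hr at 30C. Growth restoration read as absorbance at 600 nm. CP55940 positive control, DMSO negative.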
ELG1 FLuc counter: luciferase inhibition in cell-free luciferin readout for ELG1 hits. shares compounds with ELG1 repair inh. cell-free firefly luciferase luminescence counter-screen, ViewLux. Potency, µM (doses to about 46.1 µM), actives largely listed as inhibitors. 350 tested, 3% active. AID 624247
ELG1 Luc conf: human ELG1 repair inhibition, luciferase-tagged ELG1 confirmation | Potency, µM (top dose mostly 46.1 µM), most hits filed as inhibitors | AID 624248 | 670 tested, 68% active | HEK293T ELG1-luciferase levels, luminescence; cells co-treated with 5-fluorouridine | shares compounds with ELG1 repair inh; note: nearly all actives have a fitted effect of over 55% in size
ELG1 MMS Luc: MMS-stimulated human ELG1 repair inhibition, confirmed | shares compounds with ELG1 repair inh | HEK293T luciferase-tagged ELG1 level, MMS stimulated | Potency, µM (series often up to 46.1 µM), usual class: inhibitors | 670 tested, 53% active | AID 624249; note: nearly all actives have a fitted effect of over 60% in size
ELG1 5-FU: confirmation of ELG1 repair inhibitors: viability with 5FU. cell viability with 5-FU, ELG1-dependent repair. AID 624250. Potency, µM (top dose mostly 46.1 µM), usual class: cytotoxic. shares compounds with ELG1 repair inh. 670 tested, under 10 active;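 note: ELG1-luc HEK293T cells cotreated with 5-fluorouridine at 10 µM final; viability measured 16 h after compound addition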
ELG1 MMS cell: confirmation of ELG1 repair inhibitors: viability with MMS | shares compounds with ELG1 repair inh | Cell viability with MMS, ELG1-dependent DNA repair | Potency, µM (series often up to 46.1 µM), hits mostly cytotoxic | 670 tested, 33% active | AID 624251;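 note: ELG1-luc HEK293T cells co-treated with 10 µM MMS; viability read 16 h after compound addition; nearly all actives have a fitted effect of over 60% in size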
ELG1 unstim viab: unstimulated viability counter-screen for ELG1 repair hits. shares compounds with ELG1 repair inh. 900 tested, 8% active. AID 624252. cell viability counter-screen, unstimulated, luminescence. Potency, µM (top dose mostly 45.9 µM), hits mostly cytotoxic;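 note: compound exposure lasted 16 hours before reading; nearly all actives have a fitted effect of over 55% in size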
FLuc enzyme: inhibits purified firefly luciferase, counter-screen for ELG1 hits; shares compounds with ELG1 repair inh; purified firefly luciferase, luminescence counter-screen; Potency, µM (series often up to 57.5 µM), actives largely listed as inhibitors; 350 tested, 10% active; AID 624253
Hits are given with their value; 0 = inactive; ? = inconclusive; - = no result given. Unless noted, calls come from the whole dose curve; as a rule, active = well fitted curve in the direction sought with a large enough effect; inconclusive = small, poorly fitted or top-dose-only effect, or another doubt; inactive = no such curve, though single readings can be large; an effect the other way counts as inactive or inconclusive.

SMILES	TRPV1 ag	TRPV1 PAM	Giardia kill	ELG1 repair inh	FUS yeast rescue	ELG1 FLuc counter	ELG1 Luc conf	ELG1 MMS Luc	ELG1 5-FU	ELG1 MMS cell	ELG1 unstim viab	FLuc enzyme
COc1ccc(C(=O)NCc2cc3ccccc3n2C)cc1	0	0	0	?	0	-	-	-	-	-	-	-
CC1O[C@@H](OC2CC[C@@]3(C=O)C4CC[C@]5(C)C(C6=CC(=O)OC6)CC[C@@]5(O)C4CC[C@]3(O)C2)C(O)C(O)C1O (some centres not stated)	-	-	-	-	-	?	0.32µM	0.16µM	?	0.28µM	0.14µM	0
COc1cc2c(cc1OC)C1C(=O)c3c(cc4c(c3O)C=CC(C)(C)O4)OC1CO2 (configuration not stated)	-	-	-	-	-	0	?	0.71µM	0	0.79µM	?	?
CCCCN1CCS(=O)(=O)N(Cc2ccccc2Br)CC(C(=O)OC)C1 (configuration not stated)	-	-	0	?	0	-	-	-	-	-	-	-
COc1cc2c(c(OC)c1OC)-c1ccc(O)c(=O)cc1C(NC(C)=O)CC2 (configuration not stated)	0	0	0	?	0	0	-	-	-	-	0	0
